High-throughput results from PubChem BioAssay.
MEP2 TOR yeast: modulators of TOR pathway MEP2-GFP in S. cerevisiae; GFP response vs DMSO, % at 10 µM; hit rate 0.51% among 330,000; S. cerevisiae MEP2-GFP strain, flow cytometry GFP, 3 h; 100% = DMSO control level;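 active means GFP response versus DMSO above a set limit, roughly screen mean plus 3 SD, cut at about 180% in these data; inconclusive means fewer than 70 cells counted for a yeast strain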;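 further: median GFP fluorescence of the barcode-gated MEP2-GFP cells per well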
RPL19A-GFP yeast: alters RPL19A-GFP fluorescence in TOR pathway yeast screen. S. cerevisiae RPL19A-GFP strain, flow cytometry, 3 h; stronger effect = lower value. percent response vs DMSO, % at 10 µM. hit rate 0.3% among 330,000. AID 2025;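 active means percent response vs DMSO below 50%; inconclusive means fewer than 70 events counted for the yeast strain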;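 further: median channel GFP fluorescence of the barcoded RPL19A-GFP strain; ratio of sample median GFP to plate DMSO average so 100% = DMSO; lower means less RPL19A-GFP as with rapamycin TOR inhibition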
LAP4-GFP MLPCN: modulators of TOR pathway LAP4-GFP in S. cerevisiae. hit rate 0.34% among 320,000. AID 2023. GFP response vs DMSO, % at 10 µM. S. cerevisiae LAP4-GFP multiplex, flow cytometry GFP, 3 h; median GFP as percent of DMSO wells;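 active means GFP response vs DMSO above a set limit, about the screen mean plus 3 SD, cut at about 150% in these data; inconclusive means under 70 cell events counted for the yeast strain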
AGP1 TOR yeast: alters AGP1-GFP fluorescence in TOR pathway yeast screen; S. cerevisiae AGP1-GFP multiplex flow cytometry, 3 h; GFP as percent of DMSO wells; GFP response vs DMSO, % at 10 µM; hit rate 0.02% among 320,000;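 active means GFP response relative to DMSO above a set limit, near screen average plus 3 SD, cut at about 150% in these data; inconclusive means fewer than 70 cells counted for the yeast strain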;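 further: median GFP channel fluorescence of the gated AGP1 strain per well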
CIT2-GFP yeast: yeast TOR pathway CIT2-GFP modulation; S. cerevisiae CIT2-GFP strain, flow cytometry, 3 h; 100 means same as DMSO wells; GFP response vs DMSO, % at 10 µM; hit rate 0.065% among 320,000; AID 2029;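 active means GFP response relative to DMSO above a set limit, near the screen mean plus 3 SD, cut at about 150% in these data; inconclusive means Fewer than 70 cells measured for a yeast strain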;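 further: ratio of well median GFP fluorescence to mean of DMSO wells on the plate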
Efflux pump mplx: antifungal efflux pump inhibition, Nile Red retention; inhibition, % at 10 µM; S. cerevisiae Candida pump triplex; hit rate 0.44% among 330,000;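 active means plate passing quality check with inhibition over a set limit, or well fluorescence over plate mean plus 4 SD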;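 further: Nile Red retained in pooled yeast measured as flow cytometry median fluorescence; 0% = buffer negative control and 100% = Enniatin B positive control; higher means more Nile Red kept so more efflux inhibition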
Cmpd fluor yeast: counter-screen for efflux pump inhibitors: compound fluorescence | shares compounds with Efflux pump mplx | S. cerevisiae AD/pABC3, flow cytometry | fluorescence ratio to DMSO, % at 10 µM | hit rate 4% among 1,700;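 active means fluorescence ratio to DMSO above its plate's cutoff, the plate mean ratio plus 5 SD, cut at about 210% in these data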;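 further: unstained yeast with no Nile Red so the signal is compound autofluorescence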
CaMdr1 efflux inh: Candida Mdr1 efflux pump inhibition; hit rate 1% among 1,700; shares compounds with Efflux pump mplx; AID 588518; inhibition, % at 10 µM; S. cerevisiae AD/CaMDR1, Nile Red efflux, flow cytometry; in the data active means inhibition above about 26%;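 further: 0% = DMSO vehicle and 100% = reference inhibitor; higher means more Nile Red retained so more efflux inhibition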
CaCdr2 efflux inh: blocks the Candida albicans Cdr2 efflux pump in yeast; Nile Red retention ratio vs DMSO, % at 10 µM; hit rate 4% among 1,700; S. cerevisiae AD/CaCDR2, Nile Red retention, flow cytometry; shares compounds with Efflux pump mplx; in the data active means Nile Red retention ratio vs DMSO above about 190%;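 further: higher ratio means more blocking of Cdr2 efflux of the dye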
CaCdr1 efflux inh: blocks the Candida albicans Cdr1 efflux pump in yeast; shares compounds with Efflux pump mplx; S. cerevisiae AD/CaCDR1, Nile Red efflux, flow cytometry; inhibition, % at 10 µM; hit rate 1% among 1,700; AID 588522;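 active means inhibition above the screen-wide mean plus twice its standard deviation, cut at about 32% in these data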
An asterisk follows results filed as active; ? = inconclusive; . = no result given; [ ] = remark or other dose. In the library only some 1.3% were active in any assay of this set; here they are far more common.

SMILES | MEP2 TOR yeast | RPL19A-GFP yeast | LAP4-GFP MLPCN | AGP1 TOR yeast | CIT2-GFP yeast | Efflux pump mplx | Cmpd fluor yeast | CaMdr1 efflux inh | CaCdr2 efflux inh | CaCdr1 efflux inh
COc1ccccc1C1CCN(Cc2cccc3ccccc23)CC1 | 103 | 106 | 99 | 102 | 105 | 0 | . | . | . | .
CN(C)N1C(N)=C(C#N)C(c2ccc3c(c2)OCO3)C2=C1CCCC2=O (stereo not given) | 104 | 105 | 84 | 96 | 100 | 2.3* | 100 | 0 | 92 | 0
C=CCC1CCC/C(=N\NS(=O)(=O)c2ccc(C)cc2)C1 (stereo not given) | 101 | 121 | 99 | 97 | 98 | 0 | . | . | . | .
O=C(c1cccc(F)c1)N1CCN(C(=O)c2cc3ncc(Br)cn3n2)CC1 | 103 | 97 | 98 | 99 | 97 | 14* | 103 | 0 | 99 | 0
N=C(N)SCC1=CCS(=O)(=O)C1 | 107 | 104 | 102 | 100 | 98 | 0.8* | 101 | 0 | 96 | 0
COc1ccc(Cl)cc1NC(=O)CN(C)C(=O)c1sccc1-c1ccccc1 | 95 | 92 | 92 | 90 | 96 | 0 | . | . | . | .
CC(C)(C)CN1C(N)=NC[C@H]1Cc1ccc(O)cc1 | 101 | 100 | 95 | 98 | 100 | 1 | . | . | . | .
CC(C)n1cc(/C=N/Nc2ccc(C(=O)O)cc2)c2ccccc21 | 104 | 95 | 115 | 91 | 82 | 0 | . | . | . | .
CNS(=O)(=O)c1cc(-c2nnc(Nc3ccc(CC(N)=O)cc3)c3ccccc23)ccc1C | 101 | 105 | 93 | 133 | 101 | 0 | . | . | . | .
CCCCN(CC)C(=S)Nc1ccc2nc(N3CCN(C)CC3)cc(C)c2c1 | 108 | 99 | 109 | 101 | 98 | 0 | . | . | . | .
Cc1ccc(C)c(NC(=O)C2CC(=O)N(C3CCCCC3)C2)c1 (stereo not given) | 103 | 97 | 101 | 100 | 100 | 0 | . | . | . | .
Cc1ccc(-c2csc(/C(C#N)=C/Nc3ccccc3SC(F)(F)F)n2)c(C)c1 | 93 | 100 | 89 | 92 | 95 | 0.5* | 163 | 3 | 116 | 1
CCN(CC)S(=O)(=O)c1ccc(N2CCc3cc(OC)c(OC)cc3C2)nc1 | 100 | 106 | 101 | 104 | 103 | 0 | . | . | . | .
CCN(CC)c1ccc2cc(C(N)=O)c(=O)oc2c1 | 107 | 96 | 121 | 93 | 83 | 0 | . | . | . | .
O=C(NCc1ccccc1)N1CCC(Cc2ccccc2)CC1 | 96 | 95 | 86 | 90 | 92 | 0 | . | . | . | .
COCCN(C(=O)c1ccccc1Oc1ccccc1)c1c(N)n(CC(C)C)c(=O)[nH]c1=O | 94 | 91 | 96 | 92 | 81 | 0 | . | . | . | .
O=C(COC(=O)/C=C/c1cccc([N+](=O)[O-])c1)Nc1ccc(Cl)cn1 | 101 | 99 | 107 | 98 | 100 | 0 | . | . | . | .
N#Cc1cnc2nc(SCc3ccccc3)nn2c1 | 95 | 99 | 86 | 92 | 91 | 0 | . | . | . | .
CC1CCC(NC(=O)CCS(=O)(=O)c2ccc3c(c2)oc(=O)n3C)CC1 (stereo not given) | 120 | 110 | 93 | 103 | 112 | 0 | . | . | . | .
CCn1cc(C(=O)NCCCN2CCCC2)c(=O)c2cc(S(=O)(=O)N3CCc4ccccc4C3)ccc21 | 103 | 105 | 85 | 90 | 72 | 1.1* | 100 | 0 | 102 | 0
CNC(=O)c1c(O)c2cccc3c2n(c1=O)CC3 | 99 | 104 | 99 | 99 | 97 | 0 | . | . | . | .
O=C(NC1CCCC1)C(c1ccncc1)N(C(=O)c1ccco1)c1ccccc1 (stereo not given) | 98 | 97 | 89 | 96 | 100 | 0.6* | 98 | 0 | 108 | 0
CN(O)/C=C1\C(=O)Nc2ccccc21 | 112 | 100 | 104 | . | 108 | 0 | . | . | . | .
O=C(CN1C(=O)NC2(CCCC2)C1=O)OCCOc1ccccc1 | 108 | 100 | 114 | 100 | 99 | 0 | . | . | . | .
COc1cc2c(cc1OC)C(C)N(C(=O)[C@@H](NC(=O)c1ccccc1)C(C)C)CC2 (stereo not given in full) | 103 | 99 | 98 | 102 | 108 | 0 | . | . | . | .
SMILES | MEP2 TOR yeast | RPL19A-GFP yeast | LAP4-GFP MLPCN | AGP1 TOR yeast | CIT2-GFP yeast | Efflux pump mplx | Cmpd fluor yeast | CaMdr1 efflux inh | CaCdr2 efflux inh | CaCdr1 efflux inh
CN(C)c1ccc(/C=C/c2nc3ccccc3s2)cc1 | 145 | 105 | 129 | 34 | ? | 0.6* | 98 | 0 | 116 | 0
O=C(NC(=S)Nc1cccc(O)c1)c1ccco1 | 110 | 103 | 86 | 90 | 100 | 0 | . | . | . | .
Cc1ccc(NC(=S)NC(=O)c2ccccc2)cc1NC(=S)NC(=O)c1ccccc1 | 102 | 101 | 90 | 95 | 96 | 0.7* | 105 | 0 | 97 | 0
Oc1c(N=NC(=S)Nc2ccccc2F)c2ccccc2n1Cc1ccccc1Cl | 99 | 96 | 99 | 103 | 105 | 0 | . | . | . | .
CSc1nsc(SC)c1C(=O)NC(=O)Nc1cccnc1 | 101 | 97 | 115 | 110 | 106 | 0.8* | 107 | 0 | 112 | 0
CCCN(CC(=O)Nc1ccccc1C)C(=O)c1ccc(=O)n(Cc2ccccc2)n1 | 98 | 100 | 107 | 110 | 110 | 0 | . | . | . | .
